In the library only some 4.2% were active in any assay of this set; here they are far more common.
Mtb FBA inh – Mtb fructose-bisphosphate aldolase inhibition; purified M. tuberculosis FBA, fluorescence read-out; actives 2.3% (n = 360,000); AID 588726; inhibition, % at 1 µM
Target sequence (P9WQA3 whole entry, looked up): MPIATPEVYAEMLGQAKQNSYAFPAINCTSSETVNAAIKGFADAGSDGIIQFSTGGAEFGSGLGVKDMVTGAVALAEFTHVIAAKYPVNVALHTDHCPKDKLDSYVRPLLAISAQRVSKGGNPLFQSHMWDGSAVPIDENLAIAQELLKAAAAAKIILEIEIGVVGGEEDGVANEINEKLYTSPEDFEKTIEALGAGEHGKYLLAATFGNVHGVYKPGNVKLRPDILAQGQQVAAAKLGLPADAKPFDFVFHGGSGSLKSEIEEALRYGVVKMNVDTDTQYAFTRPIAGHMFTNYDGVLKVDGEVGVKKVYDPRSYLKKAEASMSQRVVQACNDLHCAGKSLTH
CCHF vOTU inh – CCHFV vOTU protease inhibition; actives 0.55% (n = 370,000); inhibition, % at 11.5 µM; Pep-AMC fluorescence; AID 651958; in the data active = inhibition above about 30%
GDH-TPI counter-1 – counter-screen for M. tuberculosis FBA inhibitors: GDH-TPI coupled enzymes. GDH-TPI coupled enzyme counterscreen, NADH absorbance. inhibition, % at 4.8 µM. actives 1.2% (n = 360,000). AID 588335; in the data active = inhibition above about 30%
RecA splice inh – Mtb RecA intein splicing inhibition; cell-free RecA intein splicing, fluorescence; inhibition, % (concentration not given with the values); P9WHJ3; actives 0.75% (n = 290,000); in the data active = inhibition above about 30%
Mtb FBA inh conf – confirmation of M. tuberculosis fructose-bisphosphate aldolase inhibitors; actives 78% (n = 5,600); purified M. tuberculosis FBA, fluorescence read-out; inhibition, % at 1 µM; shares compounds with Mtb FBA inh
GDH-TPI counter-2 – inhibits GDH-TPI coupling enzymes, flagging Mtb FBA hits; actives 81% (n = 5,600); GDH-TPI coupled enzyme counterscreen, fluorescence; inhibition, % at 1 µM; shares compounds with Mtb FBA inh; AID 652141; in the data active = inhibition above about 10%
Hits are given with their value. Cut-off read from the data, not from the text of the source, unless noted: active = inhibition above about 27%; inactive = the rest.

CCOC(=O)COc1ccc(/C=C2\C(=O)NC(=S)N(c3ccc(OC)cc3)C2=O)cc1OC was read as Mtb FBA inh inactive, CCHF vOTU inh inactive, GDH-TPI counter-1 inactive and RecA splice inh inactive.
Screening Cn1c(NCCO)nc2c(c1=O)C1(CCCCC1)Cc1ccccc1-2 returned Mtb FBA inh 70, CCHF vOTU inh inactive, GDH-TPI counter-1 inactive, RecA splice inh inactive, Mtb FBA inh conf active and GDH-TPI counter-2 active.
For COc1cc(/C=C(\C#N)C(=O)Nc2ccccc2)ccc1OCCN1CCOCC1 the results were Mtb FBA inh inactive, CCHF vOTU inh inactive, GDH-TPI counter-1 inactive and RecA splice inh inactive.
Screening O=c1cc(-c2ccc(O)c(O)c2)oc2cc(O)cc(O)c12 returned Mtb FBA inh inactive, CCHF vOTU inh inactive, GDH-TPI counter-1 inactive and RecA splice inh inactive.
Screening C=CCOC(=O)c1ccccc1C(=O)OCC1CO1 (stereo not given) returned Mtb FBA inh inactive, CCHF vOTU inh inactive and GDH-TPI counter-1 inactive.
Cc1ccc2[nH]c(=O)c3cc(C(=O)NCC4CCCO4)sc3c2c1 (stereo not given) was read as Mtb FBA inh inactive, CCHF vOTU inh inactive, GDH-TPI counter-1 inactive and RecA splice inh inactive.
CCSc1n[nH]c2nc3c(c(=O)n12)C1(CCCC1)Cc1ccccc1-3 was read as Mtb FBA inh 28, CCHF vOTU inh inactive, GDH-TPI counter-1 inactive, RecA splice inh inactive, Mtb FBA inh conf inactive and GDH-TPI counter-2 inactive.
`CCCCn1nc2cc(C(=O)N(CC)c3ccc(OC)cc3)ccc2c1OCC` gave Mtb FBA inh 28, CCHF vOTU inh inactive, GDH-TPI counter-1 inactive, RecA splice inh inactive, Mtb FBA inh conf 112 and GDH-TPI counter-2 87.
For O=c1oc(CCCO)cc2ccc(C#Cc3ccsc3)cc12 the results were Mtb FBA inh 57, CCHF vOTU inh inactive, GDH-TPI counter-1 inactive, Mtb FBA inh conf 87 and GDH-TPI counter-2 73.
Screening N#Cc1ccc2ccn(CC(=O)NC3CCCCCC3)c2c1 returned Mtb FBA inh inactive, CCHF vOTU inh inactive and GDH-TPI counter-1 inactive.
C=CCN1C(=O)C(CC(=O)O)SC1=Nc1cccc([N+](=O)[O-])c1 (stereo not given) was read as Mtb FBA inh inactive, CCHF vOTU inh inactive and GDH-TPI counter-1 inactive.
For C=CCNC(=O)/C(=C/c1ccco1)NC(=O)c1ccc(Br)o1 the results were Mtb FBA inh inactive, CCHF vOTU inh inactive, GDH-TPI counter-1 inactive and RecA splice inh inactive.
For Cc1oc2cc(O)ccc2c(=O)c1Oc1ccccc1Br the results were Mtb FBA inh 96, CCHF vOTU inh inactive, GDH-TPI counter-1 inactive, RecA splice inh inactive, Mtb FBA inh conf inactive and GDH-TPI counter-2 inactive.
`Cn1cc(-c2cccc(Cl)c2)cc(C#N)c1=O` gave Mtb FBA inh 43.6, CCHF vOTU inh inactive, GDH-TPI counter-1 inactive, RecA splice inh inactive, Mtb FBA inh conf 61.6 and GDH-TPI counter-2 42.5.
`Cc1cc(C)n2c(nc3ccccc32)c1C(=O)NN` gave Mtb FBA inh inactive, CCHF vOTU inh inactive, GDH-TPI counter-1 inactive and RecA splice inh inactive.
For O=C(NC1CCCCC1)c1cc(Cl)nc2ccccc12 the results were Mtb FBA inh inactive, CCHF vOTU inh inactive, GDH-TPI counter-1 inactive and RecA splice inh inactive.
`COc1ccc(-c2nc3ccc(C)cn3c2Cc2cccc(Cl)c2)cc1OC` gave Mtb FBA inh 33, CCHF vOTU inh inactive, Mtb FBA inh conf 107 and GDH-TPI counter-2 76.
`COc1ccc(CCOC(=O)c2ccc(N)c([N+](=O)[O-])c2)cc1` gave Mtb FBA inh inactive, CCHF vOTU inh inactive, GDH-TPI counter-1 inactive and RecA splice inh inactive.
O=C(N/N=C/C=C/c1ccccc1)NC1CCCCC1 was read as Mtb FBA inh 68, CCHF vOTU inh inactive, GDH-TPI counter-1 inactive, RecA splice inh inactive, Mtb FBA inh conf 167 and GDH-TPI counter-2 145.
COc1ccc(-c2cc(C(=O)NCC3CCCO3)c3ccccc3n2)cc1 (stereo not given) was read as Mtb FBA inh 46, CCHF vOTU inh inactive, GDH-TPI counter-1 inactive, RecA splice inh inactive, Mtb FBA inh conf 178 and GDH-TPI counter-2 173.
`N=c1c(C(=O)NCc2ccc(F)cc2)cc2c(=O)n3ccccc3nc2n1Cc1cccnc1` gave Mtb FBA inh 101.9, CCHF vOTU inh inactive, GDH-TPI counter-1 inactive, RecA splice inh inactive, Mtb FBA inh conf 151.6 and GDH-TPI counter-2 115.7.
Screening CN(C)c1ccc(/C=C2\CCC/C(=C\c3ccccc3)C2=O)cc1 returned Mtb FBA inh inactive, CCHF vOTU inh inactive, GDH-TPI counter-1 inactive and RecA splice inh inactive.
COC(=O)[C@@H](CC(C)C)CP(=O)(OC)[C@@H](C)NC(=O)OCc1ccccc1 (stereo not given in full) was read as CCHF vOTU inh inactive.
Cc1[nH]nc2c1-c1nc3ccccc3nc1C(C)(C)C2 was read as Mtb FBA inh 38, CCHF vOTU inh inactive, GDH-TPI counter-1 inactive, RecA splice inh inactive, Mtb FBA inh conf inactive and GDH-TPI counter-2 18.
Screening Nc1ccccc1C(=O)OCC(=O)N1CCc2ccccc21 returned Mtb FBA inh 34.5, CCHF vOTU inh inactive, GDH-TPI counter-1 inactive, RecA splice inh inactive, Mtb FBA inh conf 59.2 and GDH-TPI counter-2 43.5.
COc1cc(C(=O)NCCCn2ccnc2)cc(OC)c1OC was read as Mtb FBA inh inactive, CCHF vOTU inh inactive, GDH-TPI counter-1 inactive and RecA splice inh inactive.
`O=C(Nc1cccc2ccccc12)N1Cc2ccccc2-n2nncc2C1` gave Mtb FBA inh 29.8, CCHF vOTU inh inactive, GDH-TPI counter-1 inactive, Mtb FBA inh conf 132.5 and GDH-TPI counter-2 90.7.
`CC(C)(C)c1nnc(N/N=C/c2ccc(Br)cc2)n(N)c1=O` gave Mtb FBA inh inactive, CCHF vOTU inh inactive, GDH-TPI counter-1 inactive and RecA splice inh inactive.
Screening CCN(CC(=O)Nc1ccc(NC(C)=O)cc1)C(=O)CCCc1nc2ccccc2c(=O)[nH]1 returned Mtb FBA inh inactive, CCHF vOTU inh inactive, GDH-TPI counter-1 inactive and RecA splice inh inactive.
C/C(=N\O)c1ccc2c3ccccc3n(C)c2c1 was read as Mtb FBA inh 44, CCHF vOTU inh inactive, GDH-TPI counter-1 inactive, RecA splice inh inactive, Mtb FBA inh conf active and GDH-TPI counter-2 169.
Screening CC(C)C[C@H](NC(=O)c1nc[nH]c1C(=O)N[C@@H](CCCCN)C(=O)OC(C)(C)C)C(=O)OC(C)(C)C returned Mtb FBA inh inactive and GDH-TPI counter-1 inactive.
`CCOC(=O)C1CCN(S(=O)(=O)c2c(C)[nH]c(C)c2C(=O)N2CCCCC2)CC1` gave Mtb FBA inh inactive, CCHF vOTU inh inactive, GDH-TPI counter-1 inactive and RecA splice inh inactive.
`CC1(C(=O)NCCc2ccccc2)Cc2c(-c3ccccc3)ccnc2O1` (stereo not given) gave Mtb FBA inh inactive, CCHF vOTU inh inactive and GDH-TPI counter-1 inactive.
`C[C@]12c3[nH]c4cc(-c5ccco5)ccc4c3CCN1C(=O)[C@@H](CC(=O)NCCN1CCOCC1)C[C@@H]2C(=O)N1CCOCC1` gave Mtb FBA inh 46.4, CCHF vOTU inh inactive, GDH-TPI counter-1 inactive, Mtb FBA inh conf active and GDH-TPI counter-2 active.
